This is part of a sample that, as a whole, favours compounds with a hit. Of some 83,000 tested, about 20% had one in any assay.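 Single-concentration screen, 48 h exposure, 96-well plates. Endpoint: percent growth. Below 10 = active.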 The source made the active and inactive calls.

For this assay, the system named is UACC-257 melanoma. Nature of the assay: NCI-60 one-dose screen, 48 h (100 = growth as untreated, 0 = no growth, -100 = all killed). To be noted: 10 µM unless noted.
For the molecule `CCCSC1=NC2C(N(CC)C(=O)N2CC)N1/N=C/C=C/c1ccccc1[N+](=O)[O-]` (centres undefined), the growth is 70.8% (inactive).

In the case of `COC(=O)C1=Nc2ccc(F)cc2/C1=C/c1sc(=S)[nH]c1O`, the growth was 45.9% (inactive). Then `O=C1c2cc(Br)ccc2Oc2cc([N+](=O)[O-])ccc2N1c1ccc(I)cc1F`, with 97.6% (inactive). Next, `COc1cccc(-c2nn(C)c3sc(C(=O)NCCN4CCN(c5ccccc5F)CC4)cc23)c1`: -67.3% (active). Next, `O=S(=O)(c1ccccc1)n1cc2c(c1-c1ccccc1)CCc1sc(Nc3ccccc3)nc1-2`: 96.5% (inactive); `CN1CCN(Cc2ccc(NC(=O)c3cncc(C#Cc4nc(N)nc5[nH]ncc45)c3)cc2C(F)(F)F)CC1`: 83.1% (inactive). With `Clc1ccc(-c2nnc(COc3ccc(C4=NNC(c5ccco5)C4)cc3)o2)cc1` (centres undefined), the growth was 96.1% (inactive). Next, `CC(=O)c1ccc(Cc2ccc(C(C)=O)s2)s1`: 111% (inactive).

`CCOC(=O)c1cnc2ccc(Cl)cc2c1NCCCN(C)C`: the growth was -3.99% (active). With `CCN1C(=O)N(CC)C2C1NN=c1s/c(=C3\C(=O)N(CC(C)(C)C)c4ccccc43)c(=O)n12` (centres undefined), the growth was 71.4% (inactive). Then `CC(=O)c1ccc2oc(=O)n(Cc3ccc(C#N)cc3)c(=O)c2c1`, with 108% (inactive); and `O=C1/C(=C/c2cccc(O)c2)COc2ccc(O)cc21`, with 93.3% (inactive); and `O=C(Nc1nc2c(s1)CCc1c-2c(Br)n(Cc2ccccc2)c1Br)c1ccccc1`, with 64.9% (inactive). Then `Nc1n[nH]c2ccc([C@@H]3Nc4ccc5[nH]ncc5c4[C@H]4[C@H]5CCC(C5)[C@H]43)cc12`, with 69.4% (inactive); and `CN(C)c1ccc(/C=C/c2ccnc3c(O)cccc23)cc1`, with -15.5% (active).

Take `CCOC(=O)c1cc2c(n1Cc1cccc(OC)c1)-c1oncc1CCC2`: the growth is 42.7% (inactive).

Regarding `Cn1nc(C(C)(C)C)cc1NC(=O)Cc1ccc(/C=C2\C(=O)Nc3ccccc32)cc1`, the growth was 41.4% (inactive).

As for `Cc1c(C(=O)OCCO)cc(-c2ccc(Cl)cc2)n1-c1ccc(Cl)cc1Cl`, the growth was 82% (inactive).

For the molecule `CCC1=C[C@]2(C3CC(=O)N(c4ccccc4)C3=O)CC(C(C)(C)C)C[C@@H]2[C@@H]2C(=O)N(c3ccccc3)C(=O)[C@H]12` (some centres undefined), the growth was 57.1% (inactive). Next, `Nc1ccc(-c2nn3c(CCC(=O)c4nc5ncccc5[nH]4)nnc3s2)c(O)c1`: 101% (inactive). Turning to `CCCCCCc1cc2cc(-c3nc4ccccc4[nH]3)c(=Nc3ccccc3C)oc2cc1O`, the growth was 4.39% (active).

Regarding `COc1ccc(OC)c(N(CCN2C(=O)c3ccccc3C2=O)C(=O)CCl)c1`, the growth is 83% (inactive).

`COc1ccc(C)c2sc(N(Cc3cccnc3)C(=O)c3ccc(C#N)cc3)nc12`: the growth is -15.5% (active).

As for `O=C(/C=C/c1ccccn1)c1ccc(OCc2nnc(-c3ccc(Cl)cc3)o2)cc1`, the growth was 56.5% (inactive). Next, `COc1ccc(C2C3=C(COC3=O)N(CCO)c3cc4c(cc32)CCC4)cc1` (centres undefined): 57.1% (inactive); `CN(C)/C=C1\SC(=Nc2ccc(Cl)cc2)NC1=O`: 101% (inactive); `c1ccc(CNc2nc(Nc3ccccc3)nc3ccccc23)cc1`: 14.4% (inactive). Regarding `COc1ccc2c(c1)C=C1CSCC3=Cc4cc(OC)ccc4OC13O2`, the growth is 74.7% (inactive). Then `COc1ccc(C(O)(CCC(C)C)C(CN2CCOCC2)c2ccc(Cl)cc2)cc1` (centres undefined), with 69.4% (inactive); and `COC(=O)[C@H]1CCCN1C(=O)[C@H]1CCCN1C(=O)[C@H](Cc1c[nH]c2ccccc12)NC(=S)Nc1cc(C(F)(F)F)cc(C(F)(F)F)c1`, with 67.9% (inactive). Then `CCn1c(Cc2ccccc2Nc2c(Cl)cccc2Cl)nnc1SCC(=O)NN1C(=O)/C(=C/c2cccc(OC)c2OC)SC1=S`, with 101% (inactive). Then `CCCC(c1nnnn1C1CCCCC1)N1CCN(C(=O)c2ccco2)CC1` (centres undefined), with 82.5% (inactive); and `C1=CC2(C=C1)OC21CCC2(C=CC3(C2)OC3C2CCCCC2)CC1` (centres undefined), with 108% (inactive). Take `O=C(NC1CCN(Cc2ccccc2)CC1)c1cc(C(=O)NC2CCN(Cc3ccccc3)CC2)cc(C(=O)NC2CCN(Cc3ccccc3)CC2)c1`: the growth was 81.2% (inactive). Then `COc1cc(-c2c3c(c(Br)n2Cc2ccccc2)-c2nc(N)sc2CC3)cc(OC)c1OC`, with 93.6% (inactive); and `NC(CCc1nc2ccccc2c(=O)[nH]1)C(=O)O` (centres undefined), with 105% (inactive). In the case of `Nc1no[n+]([O-])c1-c1nnc2c(n1)-c1ccccc1C2=O`, the growth is -11.9% (active). Then `CCOc1ccc(-c2nonc2NC(=O)c2cccc(C)c2)cc1OCC`, with 89.4% (inactive). Then `Cc1ccc(OCCCCCCNCCO)c(C)c1`, with -8.91% (active).

The values are drawn from PubChem BioAssay (NCI).
